Assay results published in PubChem BioAssay (Tox21).
Records with an inconclusive call do not appear. Active and inactive are the calls of the source. Unless noted, the call rests on the fitted dose curve; in most records, active means well fitted curve in the direction sought with a large enough effect in the repeat runs; inconclusive means weak or mixed curves; inactive means no such curve, though single readings can be large; an effect the other way counts as inactive or inconclusive.

Columns and labels:
[1] = molecular target: Acetylcholinesterase (Homo sapiens) (UniProt P22303); assay: Acetylcholinesterase (AChE) small molecule antagonists: fluorescence cell-based qHTS assay (AID 1347398; calls by dose curve; further: nearly all actives have a fitted effect of over 50% in size; further: potency means the concentration at half of the fitted maximal effect); conditions: Potency: AChE activity
Acetylcholinesterase (Homo sapiens), sequence (P22303 whole entry, looked up): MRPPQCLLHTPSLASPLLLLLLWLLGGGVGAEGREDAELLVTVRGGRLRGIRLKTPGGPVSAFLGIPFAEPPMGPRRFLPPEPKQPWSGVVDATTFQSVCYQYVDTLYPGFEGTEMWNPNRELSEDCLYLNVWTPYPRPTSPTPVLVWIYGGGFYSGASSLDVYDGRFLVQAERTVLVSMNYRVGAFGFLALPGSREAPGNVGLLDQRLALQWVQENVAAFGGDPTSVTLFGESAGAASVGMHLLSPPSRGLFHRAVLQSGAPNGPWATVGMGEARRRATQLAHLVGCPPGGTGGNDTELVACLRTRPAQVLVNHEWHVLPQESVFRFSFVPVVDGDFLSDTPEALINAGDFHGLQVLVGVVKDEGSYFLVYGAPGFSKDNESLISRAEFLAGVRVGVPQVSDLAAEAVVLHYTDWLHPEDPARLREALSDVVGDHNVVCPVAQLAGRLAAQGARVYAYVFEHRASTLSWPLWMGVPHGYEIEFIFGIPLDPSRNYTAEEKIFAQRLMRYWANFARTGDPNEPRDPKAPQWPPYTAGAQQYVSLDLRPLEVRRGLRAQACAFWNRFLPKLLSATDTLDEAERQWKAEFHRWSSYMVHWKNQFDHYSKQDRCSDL
Procedure, shortened: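 Thiocholine generated from acetylthiocholine by SH-SY5Y cell AChE is detected with Thiolite Green (Ex/Em 490/520 nm) after 40 min at room temperature, following 30 min compound pretreatment at 37 C.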

[2] = molecular target: Acetylcholinesterase (Homo sapiens) (UniProt P22303); assay: Acetylcholinesterase (AChE) small molecule antagonists: enzyme-based qHTS assay with human liver microsomes (AID 1347399; calls by dose curve; further: nearly all actives have a fitted effect of over 60% in size); conditions: Potency: qHTS inhibition
Procedure, shortened: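 Recombinant human AChE (50 mU/mL in the enzyme mix) and human liver microsomes (0.25 mg/mL final) were preincubated with compound and NADPH (0.25 mg/mL final) for 30 min at 37 C. Acetylthiocholine/DTNB was then added; thiocholine was read colorimetrically after 10 min at room temperature.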

[3] = molecular target: Cytochrome P450 2D6 (Homo sapiens) (UniProt P10635); assay: Cytochrome P450 Family 2 Subfamily D Member 6 (CYP2D6) small molecule antagonists: luciferase reporter qHTS assay (AID 1671196); further: nearly all actives have a fitted effect of over 50% in size; further: potency means the concentration at half of the fitted maximal effect; on activity change, negative = inhibition: series mostly up to about 120 µM
Cytochrome P450 2D6 (Homo sapiens), sequence (P10635 whole entry, looked up): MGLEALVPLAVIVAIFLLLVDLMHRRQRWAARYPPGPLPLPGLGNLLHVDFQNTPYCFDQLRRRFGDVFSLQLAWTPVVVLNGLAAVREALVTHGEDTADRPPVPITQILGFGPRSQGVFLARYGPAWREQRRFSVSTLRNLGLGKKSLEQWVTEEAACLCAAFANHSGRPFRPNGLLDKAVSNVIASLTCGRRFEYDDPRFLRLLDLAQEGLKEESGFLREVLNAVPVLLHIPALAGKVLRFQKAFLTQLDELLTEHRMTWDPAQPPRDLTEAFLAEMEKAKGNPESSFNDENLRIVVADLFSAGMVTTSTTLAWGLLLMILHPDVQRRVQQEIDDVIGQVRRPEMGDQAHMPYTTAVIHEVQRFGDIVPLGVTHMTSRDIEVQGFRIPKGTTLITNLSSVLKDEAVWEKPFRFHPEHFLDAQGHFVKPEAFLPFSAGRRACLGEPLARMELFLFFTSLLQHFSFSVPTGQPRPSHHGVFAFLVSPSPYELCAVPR
Procedure, shortened: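 Read-out is luminescence from luciferin formed by CYP2D6 turnover of a proluciferin substrate, recorded as relative luminescence units. Reactions ran 1 h at room temperature after NADPH regeneration solution was added.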

[4] = molecular target: Cytochrome P450 2C19 (Homo sapiens) (UniProt P33261); assay: Cytochrome P450 Family 2 Subfamily C Member 19 (CYP2C19) small molecule antagonists: luciferase reporter qHTS assay (AID 1671197); further: nearly all actives have a fitted effect of over 65% in size; further: potency means the concentration at half of the fitted maximal effect; on activity change, negative = inhibition: series mostly up to about 120 µM
Cytochrome P450 2C19 (Homo sapiens), sequence (P33261 whole entry, looked up): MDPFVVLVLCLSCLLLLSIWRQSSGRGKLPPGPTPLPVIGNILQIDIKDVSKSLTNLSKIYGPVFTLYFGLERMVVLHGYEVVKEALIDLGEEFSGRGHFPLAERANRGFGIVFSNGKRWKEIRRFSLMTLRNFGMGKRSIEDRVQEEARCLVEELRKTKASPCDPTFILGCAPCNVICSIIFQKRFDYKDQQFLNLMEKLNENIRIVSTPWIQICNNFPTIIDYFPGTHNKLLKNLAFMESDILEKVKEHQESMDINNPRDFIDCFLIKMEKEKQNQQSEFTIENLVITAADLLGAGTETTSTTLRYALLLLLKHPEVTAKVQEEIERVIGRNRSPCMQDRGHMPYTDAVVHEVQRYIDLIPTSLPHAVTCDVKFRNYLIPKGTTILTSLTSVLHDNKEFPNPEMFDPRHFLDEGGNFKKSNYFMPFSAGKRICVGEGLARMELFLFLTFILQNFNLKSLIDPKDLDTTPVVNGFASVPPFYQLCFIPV
Procedure, shortened: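 CYP2C19 P450-Glo, 1536-well qHTS. Cpd + enzyme/proluciferin substrate 10 min RT; + NADPH regen, 37C 1 h; stop with luciferin detection reagent, 20 min RT, luminescence (RLU). Pos ctrl ketoconazole.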

[5] = molecular target: Cytochrome P450 2C9 (Homo sapiens) (UniProt P11712); assay: Cytochrome P450 Family 2 Subfamily C Member 9 (CYP2C9) small molecule antagonists: luciferase reporter qHTS assay (AID 1671198); further: nearly all actives have a fitted effect of over 50% in size; further: potency means the concentration at half of the fitted maximal effect; on activity change, negative = inhibition: series mostly up to about 120 µM
Cytochrome P450 2C9 (Homo sapiens), sequence (P11712 whole entry, looked up): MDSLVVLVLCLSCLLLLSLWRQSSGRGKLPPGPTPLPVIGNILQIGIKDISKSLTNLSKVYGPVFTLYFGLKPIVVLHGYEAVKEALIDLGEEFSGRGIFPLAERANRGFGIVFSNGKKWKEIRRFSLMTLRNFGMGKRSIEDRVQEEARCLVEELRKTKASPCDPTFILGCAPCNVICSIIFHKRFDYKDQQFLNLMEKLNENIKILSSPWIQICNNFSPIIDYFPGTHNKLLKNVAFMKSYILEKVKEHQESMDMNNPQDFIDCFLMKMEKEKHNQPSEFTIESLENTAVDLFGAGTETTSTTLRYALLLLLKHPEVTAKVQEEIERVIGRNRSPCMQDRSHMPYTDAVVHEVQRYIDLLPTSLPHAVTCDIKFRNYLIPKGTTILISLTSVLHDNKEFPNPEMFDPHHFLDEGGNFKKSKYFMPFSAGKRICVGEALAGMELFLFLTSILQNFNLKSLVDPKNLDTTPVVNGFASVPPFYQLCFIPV
Procedure, shortened: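 CYP2C9 activity was measured with a P450-Glo proluciferin substrate. Enzyme–substrate mix was held with compound for 10 min at room temperature, then NADPH regeneration solution was added for 1 h at 37C. Luciferin product was read as luminescence.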

[6] = molecular target: Cytochrome P450 1A2 (Homo sapiens) (UniProt P05177); assay: Cytochrome P450 Family 1 Subfamily A Member 2 (CYP1A2) small molecule antagonists: luciferase reporter qHTS assay (AID 1671199); further: nearly all actives have a fitted effect of over 50% in size; further: potency means the concentration at half of the fitted maximal effect; on activity change, negative = inhibition: series mostly up to about 120 µM
Cytochrome P450 1A2 (Homo sapiens), sequence (P05177 whole entry, looked up): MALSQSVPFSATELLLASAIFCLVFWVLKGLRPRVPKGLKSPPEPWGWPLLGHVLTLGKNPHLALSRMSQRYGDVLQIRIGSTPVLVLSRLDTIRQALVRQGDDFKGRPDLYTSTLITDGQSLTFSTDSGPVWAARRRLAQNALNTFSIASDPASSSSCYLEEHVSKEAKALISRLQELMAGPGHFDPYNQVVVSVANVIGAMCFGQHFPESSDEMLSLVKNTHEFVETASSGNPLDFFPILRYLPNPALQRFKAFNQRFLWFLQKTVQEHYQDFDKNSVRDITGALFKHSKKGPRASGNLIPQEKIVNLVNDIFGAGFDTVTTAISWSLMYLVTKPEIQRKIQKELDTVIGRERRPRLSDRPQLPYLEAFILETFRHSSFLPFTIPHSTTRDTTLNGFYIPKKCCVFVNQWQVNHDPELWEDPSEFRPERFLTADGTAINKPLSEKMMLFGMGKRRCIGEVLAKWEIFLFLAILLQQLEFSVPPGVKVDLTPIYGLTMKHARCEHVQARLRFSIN
Procedure, shortened: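 P450-Glo CYP1A2, 1536-well qHTS: enzyme/proluciferin substrate + cpd (DMSO), 10 min RT; NADPH regen, 1 h RT; detection reagent, 20 min; luminescence, RLU.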

[7] = molecular target: Voltage-gated inwardly rectifying potassium channel KCNH2 (Homo sapiens) (UniProt Q12809); assay: Human Ether-a-go-go-Related Gene (hERG) channel small molecule antagonists: fluorescence cell-based qHTS assay (AID 1671200); further: nearly all actives have a fitted effect of over 50% in size; further: potency means the concentration at half of the fitted maximal effect;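 on activity change, negative = inhibition: hERG-expressing U2OS cells given a thallium stimulus after FluxOR II dye loading; series mostly up to about 77 µM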
Voltage-gated inwardly rectifying potassium channel KCNH2 (Homo sapiens), sequence (Q12809 whole entry, looked up): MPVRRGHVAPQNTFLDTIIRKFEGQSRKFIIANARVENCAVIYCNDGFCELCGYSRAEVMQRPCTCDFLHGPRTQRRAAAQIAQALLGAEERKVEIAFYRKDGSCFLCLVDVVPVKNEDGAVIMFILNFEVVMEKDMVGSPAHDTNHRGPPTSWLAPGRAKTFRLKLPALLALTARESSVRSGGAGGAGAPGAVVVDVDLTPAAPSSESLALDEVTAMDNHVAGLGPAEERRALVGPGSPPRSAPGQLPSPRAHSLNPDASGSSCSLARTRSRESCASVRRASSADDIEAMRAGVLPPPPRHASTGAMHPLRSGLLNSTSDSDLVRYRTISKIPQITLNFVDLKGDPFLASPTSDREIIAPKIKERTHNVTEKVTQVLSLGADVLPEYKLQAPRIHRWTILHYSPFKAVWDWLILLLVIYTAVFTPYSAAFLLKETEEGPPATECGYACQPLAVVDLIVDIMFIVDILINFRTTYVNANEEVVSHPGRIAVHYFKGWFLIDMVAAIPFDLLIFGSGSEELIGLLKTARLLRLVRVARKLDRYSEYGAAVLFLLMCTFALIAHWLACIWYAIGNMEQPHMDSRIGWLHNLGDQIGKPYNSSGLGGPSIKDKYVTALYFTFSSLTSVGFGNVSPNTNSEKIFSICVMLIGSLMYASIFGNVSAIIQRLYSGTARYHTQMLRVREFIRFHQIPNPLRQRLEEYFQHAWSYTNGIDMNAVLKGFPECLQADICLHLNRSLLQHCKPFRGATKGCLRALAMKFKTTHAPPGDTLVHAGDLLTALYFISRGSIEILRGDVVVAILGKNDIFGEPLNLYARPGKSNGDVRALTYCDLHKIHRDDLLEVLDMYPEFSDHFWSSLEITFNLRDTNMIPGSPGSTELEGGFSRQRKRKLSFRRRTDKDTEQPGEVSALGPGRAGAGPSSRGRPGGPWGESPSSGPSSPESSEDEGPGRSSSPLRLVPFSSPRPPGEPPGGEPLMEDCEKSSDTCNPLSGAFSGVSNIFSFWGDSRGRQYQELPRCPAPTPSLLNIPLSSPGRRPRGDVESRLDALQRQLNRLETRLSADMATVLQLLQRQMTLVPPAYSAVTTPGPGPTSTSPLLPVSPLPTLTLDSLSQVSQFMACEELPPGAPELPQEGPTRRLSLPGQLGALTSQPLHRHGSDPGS
Procedure, shortened: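 In this thallium-flux screen, overnight-cultured U2OS cells bearing the channel are dye-loaded in darkness for an hour, rested 10 min at room temperature, and then monitored kinetically at 480/540 nm for two minutes post-stimulus.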

[8] = molecular target: Cytochrome P450 3A4 (Homo sapiens) (UniProt P08684); assay: Cytochrome P450 Family 3 Subfamily A Member 4 (CYP3A4) small molecule antagonists: luciferase reporter qHTS assay (AID 1671201); further: nearly all actives have a fitted effect of over 50% in size; further: potency means the concentration at half of the fitted maximal effect; on activity change, negative = inhibition: series mostly up to about 120 µM
Cytochrome P450 3A4 (Homo sapiens), sequence (P08684 whole entry, looked up): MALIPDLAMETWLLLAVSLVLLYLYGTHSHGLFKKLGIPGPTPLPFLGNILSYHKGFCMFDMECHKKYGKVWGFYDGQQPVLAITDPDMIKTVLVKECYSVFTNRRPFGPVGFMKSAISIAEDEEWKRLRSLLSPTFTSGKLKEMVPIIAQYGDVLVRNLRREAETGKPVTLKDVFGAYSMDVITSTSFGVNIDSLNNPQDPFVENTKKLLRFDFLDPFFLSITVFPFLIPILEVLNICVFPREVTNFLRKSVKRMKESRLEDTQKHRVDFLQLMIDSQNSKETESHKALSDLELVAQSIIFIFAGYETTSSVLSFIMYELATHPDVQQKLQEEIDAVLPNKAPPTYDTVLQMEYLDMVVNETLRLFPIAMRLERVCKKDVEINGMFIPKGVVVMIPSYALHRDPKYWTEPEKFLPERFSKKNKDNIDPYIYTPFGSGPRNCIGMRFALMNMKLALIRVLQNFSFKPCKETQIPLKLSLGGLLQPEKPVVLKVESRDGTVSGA
Procedure, shortened: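 CYP3A4 activity was followed with a P450-Glo proluciferin substrate. Test compounds in DMSO were preincubated 10 min; NADPH regeneration then ran 1 h, and light output was read 20 min after detection reagent.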
On the % scale 0 is the no-effect control and ±100 the full control effect.

CC(C)=CCOc1c2occc2cc2ccc(=O)oc12
active: Potency [3] 4.9 µM | Potency [4] 4.36 µM | Potency [5] 0.617 µM | Potency [6] 0.229 µM
inactive: Potency [1] | Potency [2] | Potency [7]

CC(O)(CS(=O)(=O)c1ccc(F)cc1)C(=O)Nc1ccc(C#N)c(C(F)(F)F)c1 (stereo not given)
inactive: Potency [1] | Potency [2] | Potency [3] | Potency [6] | Potency [7]
active: Potency [4] 3.69 µM | Potency [5] 13.1 µM

COP(=S)(OC)Oc1ccc([N+](=O)[O-])cc1Cl
active: Potency [4] 39.9 µM | Potency [5] 20 µM | Potency [6] 22.4 µM
inactive: Potency [1] | Potency [2] | Potency [3] | Potency [7]

CCc1ccc(C(=O)NN(C(=O)c2cc(C)cc(C)c2)C(C)(C)C)cc1
inactive: Potency [1] | Potency [2] | Potency [3] | Potency [6] | Potency [7]
active: Potency [4] 5.03 µM | Potency [5] 11.2 µM | Potency [8] 5.03 µM

Cl/C=C\Cl
inactive: Potency [1] | Potency [2] | Potency [3] | Potency [4] | Potency [5] | Potency [6] | Potency [7] | Potency [8]

CCCCCCCCCC(=O)O[C@H]1CC[C@H]2[C@@H]3CCC4=CC(=O)CC[C@@H]4[C@H]3CC[C@]12C
inactive: Potency [1] | Potency [2] | Potency [3] | Potency [6] | Potency [7]
active: Potency [4] 21.9 µM | Potency [5] 15.5 µM

O=C(O)c1ccccc1C(=O)Nc1cccc2ccccc12
active: Potency [3] 31.7 µM | Potency [4] 15.9 µM | Potency [5] 17.8 µM | Potency [6] 12.6 µM
inactive: Potency [1] | Potency [2] | Potency [7]

O=Cc1ccc(Cl)cc1Cl
inactive: Potency [1] | Potency [2] | Potency [3] | Potency [4] | Potency [5] | Potency [6] | Potency [7] | Potency [8]

COP(=O)(OC)O/C(=C/Cl)c1cc(Cl)c(Cl)cc1Cl
active: Potency [1] 37.6 µM | Potency [3] 33.5 µM | Potency [4] 5.31 µM | Potency [5] 23.7 µM | Potency [6] 2.66 µM
inactive: Potency [2] | Potency [7] | Potency [8]

O=C(O)C(F)(F)C(F)(F)C(F)(F)C(F)(F)C(F)(F)C(F)(F)C(F)(F)C(F)(F)C(F)(F)F
active: Potency [5] 2.83 µM
inactive: Potency [1] | Potency [2] | Potency [3] | Potency [4] | Potency [6] | Potency [7] | Potency [8]

O=C(Nc1ccccc1)Nc1ccnc(Cl)c1
inactive: Potency [1] | Potency [2] | Potency [7]
active: Potency [3] 39.9 µM | Potency [4] 35.6 µM | Potency [5] 10 µM | Potency [6] 20 µM

CNC(C)Cc1ccccc1OC (stereo not given)
active: Potency [3] 13.8 µM
inactive: Potency [1] | Potency [2] | Potency [4] | Potency [5] | Potency [6] | Potency [7]

CCCCCCCCCCOC(=O)c1ccccc1C(=O)OCCCCCCCCCC
inactive: Potency [1] | Potency [2] | Potency [3] | Potency [4] | Potency [5] | Potency [6] | Potency [7] | Potency [8]

CN1C(=O)C(O)N=C(c2ccccc2)c2cc(Cl)ccc21 (stereo not given)
inactive: Potency [1]

O=C(O)CC(Cl)C(=O)O (stereo not given)
inactive: Potency [1] | Potency [2] | Potency [3] | Potency [4] | Potency [5] | Potency [6] | Potency [7] | Potency [8]

CNP(=O)(OC)Oc1ccc(C(C)(C)C)cc1Cl (stereo not given)
inactive: Potency [2] | Potency [7] | Potency [8]
active: Potency [1] 31.7 µM | Potency [3] 71 µM | Potency [4] 8.94 µM | Potency [5] 35.6 µM | Potency [6] 35.6 µM

COc1cc(CC(C)N)cc2c1OCO2 (stereo not given)
active: Potency [3] 2.09 µM | Potency [6] 74.1 µM
inactive: Potency [1] | Potency [2] | Potency [4] | Potency [5] | Potency [7] | Potency [8]

NCC(CC(=O)O)c1ccc(Cl)cc1 (stereo not given)
inactive: activity change, negative = inhibition [1] 5.21% [at 0.439 µM] | activity change, negative = inhibition [2] -0.275% [at 0.435 µM] | activity change, negative = inhibition [3] -6.8% [at 0.435 µM] | activity change, negative = inhibition [4] -14.5% [at 0.435 µM] | activity change, negative = inhibition [5] 1.42% [at 0.435 µM] | activity change, negative = inhibition [6] 12.7% [at 0.435 µM] | activity change, negative = inhibition [7] -9.45% [at 0.29 µM]

CCCC(Cn1cncn1)c1ccc(Cl)cc1Cl (stereo not given)
inactive: Potency [1] | Potency [2] | Potency [7] | Potency [8]
active: Potency [3] 31.7 µM | Potency [4] 0.142 µM | Potency [5] 5.64 µM | Potency [6] 22.4 µM

CC(C)(OO)c1ccccc1
inactive: Potency [1] | Potency [2] | Potency [3] | Potency [7]
active: Potency [4] 35.6 µM | Potency [5] 39.9 µM | Potency [6] 25.2 µM

S=C=NCc1ccccc1
inactive: Potency [1] | Potency [2] | Potency [7]
active: Potency [3] 28.6 µM | Potency [4] 5.08 µM | Potency [5] 36 µM | Potency [6] 28.6 µM | Potency [8] 20.2 µM

[O-][Cl+]O
inactive: Potency [1] | Potency [2] | Potency [3] | Potency [4] | Potency [5] | Potency [6] | Potency [7]

CCCCCCC#N
inactive: Potency [1] | Potency [2] | Potency [5] | Potency [7] | Potency [8]
active: Potency [3] 38.7 µM | Potency [4] 68.8 µM | Potency [6] 38.7 µM

O=C1NCN(c2ccccc2)C12CCN(CCCOc1ccc(F)cc1)CC2
inactive: Potency [1] | Potency [2] | Potency [4] | Potency [5] | Potency [6] | Potency [8]
active: Potency [3] 0.347 µM | Potency [7] 0.601 µM

CN(C)c1ccc(N(C)C)cc1
inactive: Potency [2] | Potency [7]
active: Potency [1] 40 µM | Potency [3] 20.1 µM | Potency [4] 7.99 µM | Potency [5] 20.1 µM | Potency [6] 40 µM | Potency [8] 35.7 µM

COc1nn(CSP(=S)(OC)OC)c(=O)s1
active: Potency [3] 31.7 µM | Potency [4] 0.633 µM | Potency [5] 5.48 µM | Potency [6] 7.96 µM
inactive: Potency [1] | Potency [2] | Potency [7]
